Test results taken from PubChem BioAssay AID493231 (Broad Institute, 2011).
Measured potencies and affinities stand elsewhere. Activity calls are given as the source filed them. The rule behind the calls is not given here.

target: Acyl-homoserine lactone acylase PvdQ (Pseudomonas aeruginosa (strain ATCC 15692 / DSM 22644 / CIP 104116 / JCM 14847 / LMG 12228 / 1C / PRS 101 / PAO1)) (UniProt Q9I194); assay: PvdQ acylase enzyme activity blockers – biochemical, fluorescence, plate reader and imaging, cherry-picks, dose response (AID 493231); conditions: purified PvdQ acylase, fluorogenic substrate; series mostly up to 10 µM;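 note: more negative values mean stronger inhibition of the acylase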
Sequence (Q9I194 whole entry, looked up): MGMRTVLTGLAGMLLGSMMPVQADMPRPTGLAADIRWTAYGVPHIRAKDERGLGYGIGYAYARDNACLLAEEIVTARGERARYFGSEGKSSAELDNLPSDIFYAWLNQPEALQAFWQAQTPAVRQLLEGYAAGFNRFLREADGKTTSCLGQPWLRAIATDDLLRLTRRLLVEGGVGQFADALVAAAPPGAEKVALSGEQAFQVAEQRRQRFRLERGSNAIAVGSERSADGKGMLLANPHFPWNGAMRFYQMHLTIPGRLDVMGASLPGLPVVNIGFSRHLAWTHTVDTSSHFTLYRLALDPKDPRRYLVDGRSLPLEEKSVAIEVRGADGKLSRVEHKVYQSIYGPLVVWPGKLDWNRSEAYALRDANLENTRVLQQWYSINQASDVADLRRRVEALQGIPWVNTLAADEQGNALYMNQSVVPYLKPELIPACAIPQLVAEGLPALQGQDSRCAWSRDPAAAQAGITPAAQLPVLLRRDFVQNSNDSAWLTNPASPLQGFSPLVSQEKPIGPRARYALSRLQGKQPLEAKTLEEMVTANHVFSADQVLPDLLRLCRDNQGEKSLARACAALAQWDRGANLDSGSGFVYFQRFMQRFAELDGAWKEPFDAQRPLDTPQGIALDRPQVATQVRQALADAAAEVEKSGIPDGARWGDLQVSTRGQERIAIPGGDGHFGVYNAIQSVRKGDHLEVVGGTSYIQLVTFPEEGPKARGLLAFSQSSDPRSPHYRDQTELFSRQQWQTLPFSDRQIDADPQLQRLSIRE

outcome, inactive:
CCSc1nc2cc(OC)c(OC)cc2c(=O)n1CC, CN1C(=O)S/C(=C\c2ccc(-n3cncn3)cc2)C1=O, CNC(=S)N/N=C/c1cc(C)n(-c2ccc(Cl)c(Cl)c2)c1C, C/C(CCC1CC(C)OC1=O)=N/Nc1nc(-c2ccccc2)cs1 (stereo not given), Cc1ccc(OCCn2cc(/C(N)=N/O)c3ccccc32)cc1C, Cc1cc(C)cc(NC(=O)C(OC(=O)c2cccs2)c2ccccc2)c1 (stereo not given), Cc1ccccc1-c1cc(C(=O)NCc2cccs2)nn1CC1CC(c2cccc([N+](=O)[O-])c2)=NO1 (stereo not given), CSC(=S)N/N=C/c1ccccc1, Cc1ccc(S(=O)(=O)NCc2ccccn2)cc1C, O=C(Nc1nc2cc3c(cc2s1)OCO3)C1=COCCO1, Cc1cc(=O)[nH]c(SCC(=O)Nc2ccc(Br)cn2)n1, COC(=O)c1ccc(-c2nc3ccccc3[nH]2)cc1, COc1ccccc1CNS(=O)(=O)CCNCCc1ccccc1, CN(C)C(=O)Nc1ccccc1, CC(=O)N/C(=N/c1nc(C)cc(C)n1)Nc1ccc(C)cc1C, CCCc1nnc(NC(=O)Cn2cnc3ccccc3c2=O)s1, CC(Sc1nnc(-c2ccccc2F)n1C)C(=O)NC1CCCCC1 (stereo not given), CC(C)(C)OC(=O)N(CCc1ccccc1)Cc1ccccc1OCc1cccc(NC(=O)C2CC2)c1, Cc1ccsc1C(=O)NCCC(c1ccccc1)c1ccccc1, COc1ccc(-c2cc3ccccc3cn2)cc1, COc1ccccc1C1CCN(C(=O)C2CCCCC2)CC1, N#C/C(=C\c1ccco1)c1nc2ccccc2s1, Cc1ccc(O)c(NC(=S)NC(=O)/C=C/c2ccco2)c1, CS(=O)(=O)c1ccc2sc(NC(=O)c3cc4ccccc4o3)nc2c1, O=[N+]([O-])c1nn(-c2ccc(Cl)cc2)n(O)c1=NCc1ccccc1, CC(=O)c1ccc2c3c(cc(C)c2c1)CCCC3, CCCSC1=C(C#N)C(c2ccc(OC)cc2)C2=C(CC(C)(C)CC2=O)N1 (stereo not given), COc1ccc(Cl)c(NCCC(=O)O)c1, CCOC(=O)c1ccc(N2Cc3ccccc3C2=NC(=O)c2ccncc2)cc1, COc1ccc(CCNC(=O)/C(C#N)=C/c2ccc(OCC(=O)NCC3CCCO3)cc2)cc1OC (stereo not given), CCOC(=O)/C(C#N)=C/c1c(N2CCCCCC2)nc2ccccn2c1=O, COc1ccc(-c2onc3ccc(Br)cc23)cc1, O=C(NCCc1ccc2c(c1)OCCO2)c1ccccc1F, c1ccc2sc(-c3ccc4c(c3)OCO4)nc2c1, O=C(c1ccc(-c2ccccc2)cc1)C1CCCN(C(=O)c2cncs2)C1 (stereo not given)
